Experimental data published in PubChem BioAssay AID1209 (Sanford-Burnham Center for Chemical Genomics, 2008).
The campaign covered roughly 190,000 compounds. About 810 (0.43%) were called active. This is one part of a sample in which actives are shown more often than they occur. No stated cut-off is given here; in the data, active means inhibition above about 50%; inactive means the rest.

These compounds were tested against Mannose-6-phosphate isomerase (Homo sapiens) (UniProt P34949) (assay: MPI enzyme activity inhibition – biochemical, fluorescence intensity, coupled assay, primary screen (AID 1209;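 further: plate controls were DMSO vehicle for no effect and wells lacking substrate for full effect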)). Conditions: purified PMI enzyme, at 20 µM, active compounds read high.
Sequence of Mannose-6-phosphate isomerase (Homo sapiens) (P34949 whole entry, looked up): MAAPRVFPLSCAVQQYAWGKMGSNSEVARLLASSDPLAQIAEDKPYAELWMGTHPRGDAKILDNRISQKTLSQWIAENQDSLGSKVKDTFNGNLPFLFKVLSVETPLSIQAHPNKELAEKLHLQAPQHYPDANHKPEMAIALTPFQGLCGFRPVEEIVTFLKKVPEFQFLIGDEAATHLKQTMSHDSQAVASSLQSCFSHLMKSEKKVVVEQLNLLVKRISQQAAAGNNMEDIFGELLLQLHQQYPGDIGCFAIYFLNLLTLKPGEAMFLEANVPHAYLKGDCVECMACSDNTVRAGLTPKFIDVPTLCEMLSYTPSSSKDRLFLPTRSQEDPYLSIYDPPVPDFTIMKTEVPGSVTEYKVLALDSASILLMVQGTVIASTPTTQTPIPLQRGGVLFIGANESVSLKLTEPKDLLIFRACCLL

Compound	inhibition
O=c1[nH]c(-c2cccnc2)nc2ccccc12	7.1% (inactive)
O=[N+]([O-])c1cc(Cl)c(O)c2ncccc12	51.7% (active)
NC(=O)c1c(-c2cccs2)csc1N	34.2% (inactive)
N#Cc1c(N2CCCC2)nc(N)c2c(N)nc(N3CCCC3)cc12	6.9% (inactive)
Cc1cc2c(cc1C)CSC(c1c(O)ccc3ccccc13)SC2	21.9% (inactive)
CC(=O)N(C)c1nnc(-c2ccccn2)s1	-0.7% (inactive)
O=C1NC(=O)C(Nc2cccc3ccccc23)S1 (stereo unspecified)	-0.5% (inactive)
COc1cc(/C=C2\CC/C(=C\c3cc(OC)c(O)c(OC)c3)C2=O)cc(OC)c1O	59.3% (active)
CCn1cc([N+](=O)[O-])c(C(=O)Nc2ccn(Cc3ccccc3F)n2)n1	8.3% (inactive)
O=c1[nH]c2ccccc2c(O)c1O	71.8% (active)
Fc1ccc(-c2nnc3sc(C4COc5ccccc5O4)nn23)cc1 (stereo unspecified)	0.9% (inactive)
CCOc1ccccc1N1CSC2=C(C#N)C(c3c(OC)ccc4ccccc34)CC(=O)N2C1 (stereo unspecified)	64.9% (active)
COc1ccc(-n2ccnc2SCC(=O)NC2CCCC2)c(OC)c1	-3.3% (inactive)
O=c1/c(=C/c2ccccn2)sc2nc3ccccc3n12	-21.7% (inactive)
COCCN=C1Sc2nc3ccc(C)cc3cc2CN1Cc1ccco1	-63.1% (inactive)
CC(=O)N1C(=O)c2cccc3cccc(c23)C(=O)N1C(C)=O	9.5% (inactive)
O=C1OC(Nc2ccc(F)cc2F)c2ccccc21 (stereo unspecified)	-10.1% (inactive)
COc1cc(CNC(C)(C)CO)cc(Br)c1OCc1ccc(Cl)cc1	5.6% (inactive)
COc1ccc(C(=O)C2CCCN(C(=O)COc3ccc(C(C)=O)cc3)C2)cc1F (stereo unspecified)	57.4% (active)
Cc1cc(N/N=C/c2ccccc2)nc(NCc2ccccc2)n1	21.5% (inactive)
COc1ccc(CCC(=O)NNC(=S)Nc2cccc(C(C)=O)c2)cc1	1.2% (inactive)
CCn1c(CNC(=O)Cc2ccc(OC)cc2)nnc1SCCOc1ccccc1	-11.5% (inactive)
O=C(NC1CCSC1=O)C1CCCCC1 (stereo unspecified)	-2.2% (inactive)

Compound	inhibition
C/C(=N\NC(=O)COc1ccc(C#N)cc1)c1ccccc1OC(F)F	1% (inactive)
CCN(CC)S(=O)(=O)c1ccc(/C=C/C(=O)OCC(=O)Nc2ccc(C(N)=O)cc2)cc1	-5.2% (inactive)
COc1cc(-c2nnc(SCc3cc(=O)oc4cc(O)c(O)cc34)o2)cc(OC)c1OC	60.1% (active)
CCc1c(C)sc(NC(=O)C2CC2c2ccccc2)c1C(N)=O (stereo unspecified)	7.7% (inactive)
COc1ccc(C=Nc2ccc3[nH]ncc3c2)c(O)c1	47.9% (inactive)
NC(=O)N/N=C/c1ccccc1OCC(=O)NCc1ccccc1	1.8% (inactive)
O=C1NCCCC2c3c(cc(Br)c(O)c3Br)OC12N1CCCCC1 (stereo unspecified)	24.7% (inactive)
O=C(CSCc1ccc(Cl)cc1)Nc1ccc(S(=O)(=O)N2CCOCC2)cc1	11.5% (inactive)
CCn1nc(CC(=O)Nc2nnc(CC(=O)N3CCOCC3)s2)c2ccccc2c1=O	5.5% (inactive)
COc1ccc(S(=O)(=O)N2CCN(Cc3ccc(Cl)cc3)CC2)cc1	14.7% (inactive)
CCOC(=O)c1sc(=S)n(-c2cccc(OC)c2)c1N	63.2% (active)
Oc1ccc(CNc2ccccc2F)c2cccnc12	45.3% (inactive)
Cc1cc2nn(-c3cccc4ccccc34)nc2cc1N	77.5% (active)
COC(=O)c1ccc(C(=O)OC)c(NC(=O)C(C)(C)C)c1	-4.3% (inactive)
Cc1cccc(NCc2ccc(O)c3ncccc23)c1	42.5% (inactive)
Brc1ccc(-c2nnc3sc(CN4CCC5(CC4)OCCO5)cn23)cc1	7.3% (inactive)
COc1ccc(C(c2sc3nc(C)nn3c2O)N2CCCCC2)cc1 (stereo unspecified)	-1.5% (inactive)
CCC(O)c1c(-c2ccccc2)nn(C)c1Cl (stereo unspecified)	1.3% (inactive)
COC(=O)c1sc(NC(=O)c2cc(-c3ccccc3)nc3ccccc23)c(C#N)c1C	5.2% (inactive)
Cc1ccc(C(=O)NC(=S)Nn2cnnc2)cc1	12.4% (inactive)
Cc1[nH]nc2c1C(c1ccco1)C(C#N)=C(N)O2 (stereo unspecified)	-18% (inactive)
COc1ccc(S(=O)(=O)NC(CC(=O)NCCc2ccc(OC)c(OC)c2)C(C)C)cc1 (stereo unspecified)	-5% (inactive)
COc1cc(/C=C2\SC(c3ccc(C)cc3)=NC2=O)ccc1O	14.1% (inactive)

Compound	inhibition
COC(=O)c1nc(-c2ccccc2)oc1N1CCOCC1	-4.7% (inactive)
CC[n+]1ccccc1/C=C/c1ccc(N(C)C)cc1	26.1% (inactive)
O=c1sc2ccccc2c(=O)n1Cc1ccccc1F	89.5% (active)
COc1ccc(C(=O)c2coc(-c3ccccc3C(=O)O)c2C(=O)O)cc1	-8.2% (inactive)
O=C(CSc1nc2c(sc3ccccc32)c(=O)n1Cc1ccccc1)NCC1CCCO1 (stereo unspecified)	15.3% (inactive)
c1ccc2sc(NCC3CCCO3)nc2c1 (stereo unspecified)	-11.7% (inactive)
CC1CCN(C(=O)CSc2nnc(CSc3ncccn3)n2C)CC1	-8.9% (inactive)
CCN1C(=O)S/C(=C/c2ccc(Sc3nc4ccccc4[nH]3)o2)C1=O	56.4% (active)
COC(=O)C1=C(NC(=O)c2ccccc2C)CCS1	-17.4% (inactive)
O=c1c2ccccc2sn1-c1nccs1	107% (active)
CCc1ccc(NC(=S)NCc2ccccc2)cc1	-2.6% (inactive)
Cc1cc2ccccc2n1CCNC(=O)c1ccccc1	-10.2% (inactive)
O=C(N/N=C/c1ccc(N2CCOCC2)o1)c1cccc(C(F)(F)F)c1	-5.7% (inactive)
C=CCN1C(=O)/C(=C/c2ccc(OC(C)=O)c(OCC)c2[N+](=O)[O-])SC1=S	41.3% (inactive)
CC(Oc1ccccc1)C(=O)N1CCN=C1SCc1ccccc1 (stereo unspecified)	-6.4% (inactive)
Cc1cccc(C2(c3cccc(C)c3)CC2C(=O)NCC2CCCO2)c1 (stereo unspecified)	-4.2% (inactive)
CCOc1cc(/C=C2/C(=O)N(c3ccccc3)N=C2C)ccc1OC(=O)c1ccco1	37.5% (inactive)
Cc1c(C(=O)N2CCN(c3ccc(C(F)(F)F)cn3)CC2)oc2ccccc12	13.3% (inactive)
CCOC(=O)Cc1csc(NC(=O)CC)n1	-9.9% (inactive)
N#Cc1ccc(N=c2ssnc2Cl)cc1	81.2% (active)
CCC(=O)c1c[nH]c(C(=O)NCCCn2ccnc2)c1	10.2% (inactive)
CCN(CC1COc2ccccc2O1)C(=S)Nc1ccccc1 (stereo unspecified)	11.9% (inactive)
CCn1c(COc2ccccc2OC)nnc1SCC#N	5.9% (inactive)

Compound	inhibition
CCOCc1[nH]c(=S)[nH]c(=O)c1Cc1ccc(OCC(C)C)cc1	-4% (inactive)
COc1cc(C2C3=C(CC(C)(C)CC3=O)OC3=C2C(=O)CC(C)(C)C3)cc([N+](=O)[O-])c1O	0.1% (inactive)
O=C(CCNC(=O)c1ccccc1Cl)Nc1ccc(Br)c(C(F)(F)F)c1	15% (inactive)
CCN(CC)S(=O)(=O)c1ccc(NC(=O)C2CCCN(C(=O)c3ccc(Cl)cc3)C2)cc1 (stereo unspecified)	14.2% (inactive)
CCCNC(=S)Nc1ccc2nc(-c3ccccn3)c(-c3ccccn3)nc2c1	26.5% (inactive)
Nc1cccc2cnccc12	68.5% (active)
Cc1cc(C)c(S(=O)(=O)Nc2ccc3[nH]c(=O)[nH]c3c2)c(C)c1	4.4% (inactive)
COc1ccc(OC)c(C2CC(=O)N3CN(c4ccccc4)CSC3=C2C#N)c1 (stereo unspecified)	2.2% (inactive)
COc1ccccc1OCC(=O)Nc1ccc(O)cc1C(=O)O	-4% (inactive)
CCCC[n+]1c(C)sc2ccc(C)cc21	61.6% (active)
CC(C)N(C(=O)c1sc2cc([N+](=O)[O-])ccc2c1Cl)C(C)C	0.2% (inactive)
O=C(NC1CCCCCC1)C(=S)N1CCCC1	4.7% (inactive)
O=C(N/N=C/c1ccc(N2CCOCC2)o1)c1cccc([N+](=O)[O-])c1	79% (active)
CCCC(=O)n1nc(-c2cccnc2)nc1NCc1ccccc1	3.3% (inactive)
O=C(Nc1nc(-c2cccs2)cs1)c1cc2ccccc2oc1=O	-3.3% (inactive)
COc1c(Cl)cnn(-c2ccc(Cl)c(Cl)c2)c1=O	-2.9% (inactive)
O=C(Nc1cc(N2CCOCC2)ncn1)NC1(C(F)(F)F)Oc2ccccc2O1	35.5% (inactive)
O=C(CSc1ccccc1)Nc1nnc(COc2ccc(Cl)cc2)s1	71.7% (active)
CCOC(=O)c1c(N)sc(C(N)=O)c1C	-5.6% (inactive)
COc1ccc(OC)c(-c2c3cc(O)c(=O)cc-3oc3cc(O)c(O)cc23)c1	61.1% (active)
CC(=O)N1CCc2c(sc(NC(=O)c3ccc4c(c3)OCCO4)c2C#N)C1	18.2% (inactive)
CCOC(=O)C1=C(C)NC(=O)NC1c1c(C)nn(-c2ccccc2)c1Cl (stereo unspecified)	53.9% (active)
